# High-throughput results from PubChem BioAssay.
# GALK inh: qHTS Assay for Inhibitors of Human Galactokinase (GALK): NCGC Sytravon Library Screen. P51570. recombinant GALK, Kinase-Glo ATP luminescence, 1 h. Potency, µM (series often up to 57.5 µM), for the others: top-dose activity, negative = inhibition, most hits filed as inhibitors. 44,000 tested, under 10 active. AID 1347072, 2019;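 further: plate controls were full GALK reaction for no effect and reaction lacking GALK for full effect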
#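 5 nM GALK; 35 uM ATP; 100 uM D-galactose; 20 mM HEPES pH 8.0, 5 mM MgCl2, 60 mM NaCl, 1 mM DTT, 0.01% BSA; 1 h RT; Kinase-Glo Plus luminescence.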
# GPR32 ag: qHTS for Agonists of Human Resolvin D1 Receptor DRV1; Probable G-protein coupled receptor 32 (Homo sapiens), O75388; CHO-K1 GPR32 beta-arrestin PathHunter luminescence, 90 min; zero percent set by DMSO-only wells; activation, % at 76.9 µM; actives 2.5% (n = 48,000); AID 1346428, 2018;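 active means activation of at least 60% and not above a set upper limit, about 1 call in 100 departs from these limits; inconclusive means activation of 40% to 60%, or above that upper limit; inactive means activation under 40%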; further: 0% is about no effect
# Target sequence (O75388 whole entry, looked up): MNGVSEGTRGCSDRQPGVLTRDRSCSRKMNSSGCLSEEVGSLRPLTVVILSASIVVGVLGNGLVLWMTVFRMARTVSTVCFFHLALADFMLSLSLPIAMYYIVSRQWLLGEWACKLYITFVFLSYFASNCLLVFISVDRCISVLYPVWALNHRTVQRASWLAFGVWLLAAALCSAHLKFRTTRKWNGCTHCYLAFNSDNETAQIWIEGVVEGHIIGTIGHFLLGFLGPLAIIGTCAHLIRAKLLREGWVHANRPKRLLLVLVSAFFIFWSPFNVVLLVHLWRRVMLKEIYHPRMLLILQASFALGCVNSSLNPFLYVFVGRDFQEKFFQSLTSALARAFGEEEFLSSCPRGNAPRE
#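 PathHunter beta-arrestin recruitment in CHO-K1 cells stably expressing ProLink-tagged GPR32. Cells were exposed to compound for 90 min at 37 C, then chemiluminescence was read after 1 h detection at ambient temperature; DMSO served as basal control.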
# HTT promoter inh: Primary qHTS for Identification of Small Molecule Inhibitors of Huntingtin Promoter Activity. Potency, µM (titrated, usually from 57.5 µM), without a hit: at the top dose activity change, negative = inhibition, actives largely listed as inhibitors. actives 0.93% (n = 48,000). HEK293 HTT promoter firefly luciferase reporter, 24 h; further: potency means the concentration at half of the fitted maximal effect; nearly all actives have a fitted effect of over 50% in size
#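 HEK293 luciferase promoter-reporter cells (2,500/well) plated 24 h, then compounds added at up to 57.5 uM final for 24 h at 37 °C. Firefly luminescence by Dual-Glo, normalized to vehicle (0%) and zero RLU (-100%).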
# TSG101-PTAP inh: qHTS Validation Assay for Inhibitors of HIV-1 Budding by Blocking the Interaction of PTAP/TSG101: Sytravon Library Screen; Potency, µM (top dose mostly 115 µM), usual class: inhibitors; Tumor susceptibility gene 101 protein (Homo sapiens), Q99816; 44,000 tested, under 10 active; Fluorescence polarization, FITC-PTAP peptide/Tsg101, 20 min; further: potency means the concentration at half of the fitted maximal effect; 0% is about no effect
#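 The Tsg101 binding domain, at 10 uM final, is mixed with compound and a FITC peptide bearing the PTAP motif (50 nM final). After 20 min at r.t., polarization is measured; actives defined by CRC class, efficacy cut-off 60% inhibition.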
# HTT-AS promoter: Primary qHTS for Identification of Small Molecule Activators of Huntingtin-Antisense Promoter Activity; HEK293 HTT-AS promoter firefly luciferase reporter, 24 h; response scale: percent change from vehicle, -100% = no light; Potency, µM (series often up to 57.5 µM), for the others: top-dose activity change, positive = activation, usual class: activators; actives 0.24% (n = 48,000); further: potency means the concentration at half of the fitted maximal effect; nearly all actives have a fitted effect of over 55% in size
#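 HEK293 Fluc reporter, 2,500 cells/well, 24 h pre-culture; cpds up to 57.5 uM final, 24 h 37 degrees C; Dual-Glo, 10 min RT; normalized vehicle = 0%, zero RLU = -100%.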
# B2AR arrestin ag: qHTS assay of beta-arrestin-biased ligands of beta2-adrenergic receptor: NCGC Sytravon Library Screen. HTLA Tango cells, beta-arrestin recruitment, luciferase luminescence, 18 h. Potency, µM (titrated, usually from 46.1 µM), most hits filed as activators. 44,000 tested, under 10 active. AID 1347077, 2019;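 further: potency means the concentration at half of the fitted maximal effect; 0% = DMSO and full agonism = EC100 isoproterenol or metaproterenol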
#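 Receptor–beta-arrestin recruitment read by tTA-responsive luciferase: compound titrations (up to 46 µM) incubated 18 h with Tango cells, then luminescent substrate 15 min at room temperature. Concentration-response fits classified by r2, efficacy and activity.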
# * marks the source's active call; other numbers are inactive results; i = inactive; ? = inconclusive; / = not tested or not shown. The list is not random: actives were taken first. Their share in the collection is about 3.6%. Unless noted, the call rests on the fitted dose curve; in most records, active means well fitted curve in the direction sought with a large enough effect; inconclusive means small, poorly fitted or top-dose-only effect, or another doubt; inactive means no such curve, though single readings can be large; an effect the other way counts as inactive or inconclusive.
SMILES,GALK inh,GPR32 ag,HTT promoter inh,TSG101-PTAP inh,HTT-AS promoter,B2AR arrestin ag
C[C@@H](NCc1cc2ccccc2[nH]1)c1cccc2ccccc12,/,/,-10%,/,-8%,/
CCn1c(SCC(=O)Nc2cc(C)ccc2F)nnc1-c1ccccc1O,7%,82*,-11%,i,1%,i
COc1ccc(CNC(=O)c2ccc(CS(=O)(=O)c3ccccc3OC)o2)cc1,0%,-5,-13%,i,-9%,i
O=C(COc1ccc(Cl)cc1)NCCc1csc(-c2ccc(F)cc2)n1,2%,109*,?,i,-23%,i
CNC(=O)c1cc(COc2nnc(Nc3ccc(Cl)cc3)c3ccoc23)ccn1,/,/,-1%,/,-2%,/
Fc1cc(-c2cccc3ncc(-c4cnn(C5CCNCC5)c4)nc23)cc(F)c1CN1CCOCC1,/,/,-10%,/,-12%,/
Cc1ccc(-c2noc(-c3cccnc3NCc3ccco3)n2)cc1,0%,-4,62%,i,?,i
CC(=O)c1ccc(NS(=O)(=O)c2ccc3c(c2)NC(=O)CCS3)cc1,-1%,-10,-10%,i,-19%,i
CCN(c1ccccc1)S(=O)(=O)c1nnc(NC(=O)c2cccs2)s1,7%,49,-24%,i,-32%,i
COc1cccc(CNS(=O)(=O)c2ccc(N3CCCCS3(=O)=O)cc2)c1,-1%,13,16µM*,i,-18%,i
CCCCCC(=O)Nc1ccc(NC(=O)c2cc3ccccc3o2)c(OC)c1,-3%,121*,-13%,i,-19%,i
O=C(Nc1cccc(Cl)c1)C1CCN(S(=O)(=O)Cc2ccccc2)CC1,-12%,115*,/,i,/,i
COc1cccc(NC(CNS(=O)(=O)c2ccc(Cl)cc2)c2ccccc2)c1 (stereo not given),3%,77*,?,i,-41%,i
CCC(=O)O[C@]1(C(=O)CO)CC[C@H]2[C@@H]3CCC4=CC(=O)CC[C@]4(C)[C@@H]3CC[C@@]21C,/,/,13%,/,7%,/
O=C(Nc1ccc(Br)cc1)c1cccc(C(=O)Nc2ccc(Br)cc2)c1,0%,71*,-24%,i,-23%,i
CCOc1ccc(Nc2ncnc3c2nc2n3CCCCC2)cc1,1%,85*,?,i,-11%,i
COc1ccc(-c2nc(C)c(CCNS(=O)(=O)c3ccc(F)cc3)s2)cc1OC,2%,27,-20%,i,-14%,i
Cn1cnc(-c2cc3nccc(Oc4ccc(NC(=S)NC(=O)Cc5ccccc5)cc4F)c3s2)c1,/,/,-13%,/,-21%,/
COC(=O)c1ccc(NC(=O)CC2Nc3cc(C)c(C)cc3NC2=O)cc1 (stereo not given),0%,-47,25µM*,i,-76%,i
CCc1cccc2sc(N3CCN(C(=O)C4CC4)CC3)nc12,-2%,-23,?,i,-21%,i
Cc1ccc(Cn2c(CCCNC(=O)c3ccco3)nc3ccccc32)cc1,-2%,24,/,i,/,i
COCCOc1nc(-c2ccc(Cl)c(Cl)c2)n(-c2ccc(NC(=O)CCl)cc2)n1,/,/,-20%,/,-16%,/
